# Laboratory results from PubChem BioAssay (NCI).
# Compounds without any hit were thinned out: in the full panel of roughly 83,000, 20% have a hit.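 Percent growth is the endpoint: 0 to 100 indicates growth inhibition (40 means 60% inhibition), 0 means no net growth, and negative values indicate cell death.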 Values without a mark were called inactive. Calls of active or inactive are those of the source. The calls were made as follows: active = growth percent below 10; inactive = the rest.
# Test system: SN12C renal
# Test: NCI-60 one-dose screen, 48 h (100 = growth as untreated, 0 = no growth, -100 = all killed)
# Details: 10 µM unless noted
row,SMILES,growth
1,N#Cc1c(NC(=O)c2ccc([N+](=O)[O-])o2)[n+]([O-])c2cc(F)c(F)cc2[n+]1[O-],108%
2,CC(C)(C)OC(=O)N1C/C(=C\c2cccs2)C(=O)/C(=C/c2cccs2)C1,93.6%
3,CC(Cc1nnc(SCC(=O)Nc2ccc(I)cc2)n1N)c1ccccc1 (stereo not given),98.4%
4,COC(=O)CC/C(C)=N\Nc1ccc([N+](=O)[O-])cc1,81.9%
5,COc1ccccc1OCC(=O)Nc1sc2c(c1C(N)=O)CCC2,64.2%
6,CC(=O)N1Cc2ccccc2C(C)Cc2cc(Cl)ccc21 (stereo not given),104%
7,COc1ccc(/C(=N/O)c2cc(OC)c(OC)c(OC)c2)c(OC)c1N,52.8%
8,CC(C)CCC[C@@H](C)[C@H]1CC[C@H]2[C@@H]3CC[C@H]4C/C(=N/O)CC[C@]4(C)[C@H]3CC[C@]12C,103%
9,C/C(=N\NC(=O)CC#N)c1cc2cc(Cl)ccc2o1,93.1%
10,CCC#CC[C@H]1C/C=C2/C(=O)C=C[C@@H]2C/C=C\CCCC(=O)O1,0.755% (active)
11,Cc1cc(C(=O)O)c(N)c(C)n1,106%
12,CCCCCCOc1ccc(C2(Cl)c3ccccc3N(C)c3ccccc32)cc1,52.4%
13,CC(C)N(Cc1ccc(CN(C(=O)CCl)C(C)C)cc1)C(=O)CCl,15.4%
14,COc1cc(-n2nc(C(=O)Nc3ccc(C(=O)O)cc3)nc2-c2ccccc2)cc(OC)c1OC,82.1%
15,NC(=O)NNC(=O)c1ccccc1,114%
